Screening data: PubChem BioAssay, several laboratories
Hits are enriched below; roughly 6.9% of the tested compounds scored in any of these assays.
Mdm2 MdmX PPI: inhibitors of human Mdm2/MdmX interaction. O15151+Q00987. SaOS-2 split-luciferase Mdm2/MdmX complementation, luminescence. inhibition, % at 8 µM. hit rate 3% among 330,000. AID 485346;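 active = inhibition of at least 50% at 8 µM in the primary screen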
Target sequence (O15151 whole entry, looked up): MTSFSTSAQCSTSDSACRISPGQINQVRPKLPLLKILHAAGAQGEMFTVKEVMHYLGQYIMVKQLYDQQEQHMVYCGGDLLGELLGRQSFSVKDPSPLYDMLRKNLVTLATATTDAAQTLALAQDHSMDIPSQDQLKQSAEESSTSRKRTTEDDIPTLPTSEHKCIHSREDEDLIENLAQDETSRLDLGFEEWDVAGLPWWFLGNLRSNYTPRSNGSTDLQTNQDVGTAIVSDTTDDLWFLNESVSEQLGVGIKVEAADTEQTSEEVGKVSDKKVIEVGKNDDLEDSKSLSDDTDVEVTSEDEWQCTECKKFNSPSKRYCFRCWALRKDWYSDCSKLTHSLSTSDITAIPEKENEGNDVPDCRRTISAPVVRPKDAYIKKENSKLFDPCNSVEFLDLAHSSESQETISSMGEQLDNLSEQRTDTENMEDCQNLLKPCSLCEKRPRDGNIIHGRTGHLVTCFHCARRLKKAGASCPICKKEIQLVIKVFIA
Target sequence (Q00987 whole entry, looked up): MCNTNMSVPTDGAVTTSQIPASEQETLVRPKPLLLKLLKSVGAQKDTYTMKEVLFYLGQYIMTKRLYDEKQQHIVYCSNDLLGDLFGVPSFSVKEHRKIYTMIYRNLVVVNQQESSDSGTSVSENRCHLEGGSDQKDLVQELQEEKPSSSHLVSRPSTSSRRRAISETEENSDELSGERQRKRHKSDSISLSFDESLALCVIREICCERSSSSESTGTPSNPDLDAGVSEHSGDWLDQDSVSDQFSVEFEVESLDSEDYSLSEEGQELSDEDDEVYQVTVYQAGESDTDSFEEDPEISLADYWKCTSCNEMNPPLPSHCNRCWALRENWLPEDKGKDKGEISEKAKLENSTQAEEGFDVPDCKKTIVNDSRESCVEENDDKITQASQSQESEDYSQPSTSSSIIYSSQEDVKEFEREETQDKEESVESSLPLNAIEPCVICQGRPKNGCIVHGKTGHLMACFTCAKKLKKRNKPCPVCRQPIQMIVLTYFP
Beta cell apopt: beta cell apoptosis inhibition; INS-1E cytokine-induced death, ATP luminescence, 48 h; percent of positive-control rescue, neutral wells zero; protection from apoptosis, % (no concentration beside the values); hit rate 0.8% among 300,000; AID 435005;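 active = Every replicate reaches about 75%, or at least half do and their mean reaches it too, limit read from the data; inconclusive = At least half of replicates reach the limit but their mean does not; inactive = Under half of replicates reach the limit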;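 note: higher means more ATP so stronger rescue from cytokine killing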
CSC inhib: cancer stem cell inhibition. cancer stem cell-like cells viability, luminescence. inhibition, % at 7.5 µM. hit rate 1.1% among 300,000; in the data active = inhibition above about 75%; inconclusive = no clear call, values can overlap the other calls; tested in HMLE shEcad cells
NR3A LBD binder: modulators (binders) of human NR3A ligand-binding domain; NR3A LBD differential scanning fluorimetry, Tm shift; 0% = protein alone, 100% = glycine-bound protein; Tm shift relative to glycine control, % at 25 µM; hit rate 2.5% among 340,000;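 active = melting temperature shift of at least 10% of the positive control shift, at one fixed dose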
SKKanGAS inh: inhibitors of SKKanGAS S. pyogenes growth in kanamycin (SK-promoter or general growth effect) | BacTiter-Glo, 6 h | inhibition, % at 7.5 µM | hit rate 1.3% among 300,000;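 active = mean replicate score, as percent of positive control median, at least 50; inconclusive = mean below 50 but one replicate at or above 50; inactive = mean and every replicate below 50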;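 note: strain carries kanamycin resistance gene driven by streptokinase promoter and grows in 40 µg/ml kanamycin; loss of luminescence reflects streptokinase promoter inhibition or plain growth inhibition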
MPTP block: blocks calcium-induced mitochondrial swelling; hit rate 1.4% among 360,000; inhibition, % at 10 µM; isolated mouse mitochondria, Ca2+ swelling absorbance, 30 min; AID 602449;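 active = inhibition of 50% or more, scaled per plate between neutral and stimulator controls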
Rh123 counter: mitochondrial membrane potential, counter-screen; isolated mitochondria, Rhodamine 123 fluorescence; hit rate 78% among 5,000; shares compounds with MPTP block; inhibition, % at 10 µM; AID 624504; in the data active = inhibition above about 22%
MPTP swell DR: MPTP inhibition, dose response swelling confirmation; shares compounds with MPTP block; IC50, µM; hit rate 58% among 780; isolated mitochondria swelling, absorbance; in the data active = IC50 below about 20 µM
MPTP counter DR: MPTP inhibitor counter-screen activity, dose response; shares compounds with MPTP block; isolated mitochondria counterscreen, fluorescence read-out; IC50, µM; hit rate 49% among 780; AID 651564; in the data active = IC50 below about 80 µM
A number is an active result; 0 = inactive; ? = inconclusive; - = not tested or not shown.

SMILES | Mdm2 MdmX PPI | Beta cell apopt | CSC inhib | NR3A LBD binder | SKKanGAS inh | MPTP block | Rh123 counter | others
C[C@H]1c2cccc(O)c2C(=O)C2C(=O)C3(O)C(=O)C(C(N)=O)C(=O)[C@@H](N(C)C)[C@@H]3[C@@H](O)[C@@H]21 (some centres undefined) | 0 | - | - | 0 | - | 89.7 | 0
CCOC(=O)Cc1csc(NC(=O)CSc2nc(=O)[nH]c3c2CCCC3)n1 | 0 | 0 | 0 | 0 | 0 | 0 | -
CCOC(=O)c1cc(-c2ccccc2)sc1NC(=O)C(C)OC(=O)c1cccnc1OCC (centres undefined) | 0 | 0 | - | 0 | 0 | 67.6 | 0 | MPTP swell DR=0;MPTP counter DR=0
COc1ccc(NC(=O)CN(C)C(=O)CCCSc2nc3ccccc3[nH]2)cc1 | 0 | 0 | 0 | 0 | 0 | 0 | -
CC(C)c1ccc(NC(=O)NCc2ccc(F)cc2)cc1 | 0 | 0 | 0 | 0 | 0 | 60.9 | 86.1
CCCCc1nc2sc3c(=O)[nH]c(=S)[nH]c3c2c2c1CCC2 | - | - | - | 0 | - | 0 | -
O=C(O)C1CCN(S(=O)(=O)c2ccc(N3CCCC3C(=O)O)c([N+](=O)[O-])c2)CC1 (centres undefined) | 0 | 0 | 0 | 0 | 0 | 0 | -
COc1ccc(-c2nc3ccc([N+](=O)[O-])cc3[nH]2)cc1 | - | 0 | 0 | 29 | 0 | 58 | 53
O=C(Cc1csc(NC(=O)Nc2cccc(Cl)c2)n1)NC1CCCC1 | 0 | - | 0 | 0 | 0 | 79 | 73
Cc1ccc(NC(=O)CSc2ccccc2NC(=O)c2ccccc2)cc1Cl | 0 | 0 | 0 | 0 | 0 | 91.6 | 64.9
COc1c(C(=O)Nc2ccc(Br)cn2)ccc2ccccc12 | 0 | 0 | 0 | 0 | 0 | 0 | -
CC(=O)Nc1cccc(-c2ccnc3c2CC(C)(C(=O)Nc2cccc(Oc4ccccc4)c2)O3)c1 (centres undefined) | - | - | - | - | - | 0 | -
CC(C)n1c(O)c(N=NC(=O)CNC(=O)Cc2ccc(Cl)cc2)c2ccccc21 | 0 | 0 | 0 | 0 | 0 | 0 | -
COc1ccc(Sc2nnc(-c3ccccc3)cc2C#N)cc1 | 0 | 0 | 0 | 0 | 0 | 0 | -
CC1=NN(c2ccccc2)C(=O)/C1=C/N(C)C | 0 | 0 | 0 | 0 | 0 | 0 | -
Cc1ccc2nc(SC(C(=O)Nc3ccc(F)cc3)c3ccccc3)[nH]c2c1 (centres undefined) | 0 | 0 | 0 | 16 | 0 | 77 | 86
Brc1ccc(NC(c2ccccc2)c2ccncc2)cc1 (centres undefined) | 0 | 0 | 0 | 0 | 0 | 0 | -
COc1ccc(C(C(=O)NC(C)(C)C)N(C(=O)CCC(=O)Nc2cc(C)on2)c2cccc(C)c2C)cc1 (centres undefined) | 0 | 0 | - | 0 | 0 | 0 | -
Cc1ccc(NC(=S)NCc2cccnc2)cc1 | 0 | 0 | 0 | 0 | 0 | 0 | -
Cn1nc(C(C)(C)C)c([N+](=O)[O-])c1C(=O)Nc1ccc(Br)cc1 | 0 | 0 | 0 | 0 | 0 | 80 | 93
COc1cccc(N/C(N)=N/c2nc(C(F)(F)F)cc(=O)[nH]2)c1 | 0 | 0 | 0 | 0 | 0 | 0 | -
O=[N+]([O-])c1cccc(-c2nc3ccc([N+](=O)[O-])cc3[nH]2)c1 | 0 | 0 | 0 | 0 | 0 | 93 | 83
COC(=O)c1sc(NC(=O)c2ccc([N+](=O)[O-])o2)c(C#N)c1C | 0 | 0 | - | 0 | 0 | 92 | 81
COc1ccc2oc(C(=O)OCC(=O)NC3CCCC3)c(C)c2c1 | 0 | - | 0 | 0 | 0 | 0 | -
O=C(Nc1ccncc1)c1ccc2c(c1)C(=O)N(C1CCCCC1)C2=O | 0 | 0 | 0 | 0 | 0 | 91.3 | 96.6
SMILES | Mdm2 MdmX PPI | Beta cell apopt | CSC inhib | NR3A LBD binder | SKKanGAS inh | MPTP block | Rh123 counter | others
O=C(NCC(c1ccco1)N1CCN(c2ccc(F)cc2)CC1)C1CCCCC1 (centres undefined) | 0 | 0 | 0 | 0 | 0 | 0 | -
COc1ccc(NC(=O)Nc2cc(C)ccc2OC)cc1 | 0 | 0 | 0 | 0 | 0 | 0 | -
O=C(O)CCCC(=O)N1CCN(c2nc(-c3ccccc3Cl)c3cc(Br)ccc3n2)CC1 | 0 | 0 | 0 | 0 | 0 | 0 | -
COC(=O)C1=C(C)N(Cc2ccccc2)C(=NCc2ccco2)N[C@H]1c1cccc(F)c1 | 0 | 0 | - | 0 | - | 0 | -
C[C@H]1CN([C@@H](C)CO)C(=O)c2cccc(NC(=O)C3CC3)c2O[C@H]1CN(C)Cc1ccncc1 | 0 | 0 | 0 | 0 | - | 0 | -
S=C(NCCc1ccc(Cl)cc1)NC1CCCC1 | 0 | 0 | 0 | 0 | 0 | 53 | 78
O=C(Nc1ccc(Br)cc1)c1cc([N+](=O)[O-])cc([N+](=O)[O-])c1 | 0 | 0 | 0 | 0 | 0 | 102 | 86
O=C(NCc1ccco1)c1sc(=S)n2c1[nH]c(=O)c1ccccc12 | 0 | 0 | 0 | 0 | 0 | 89.4 | 76.7
O=C(Nc1ccccc1)Nc1ccc(Cl)c(S(=O)(=O)N2CCOCC2)c1 | 0 | 0 | 0 | 0 | 0 | 62.2 | 85.7
